# Results taken from article PMC7862700, “An all-to-all approach to the identification of sequence-specific readers for epigenetic DNA modifications on cytosine”.
# What was measured:
# Assay in all cases: DAPPL (digital affinity profiling via proximity ligation, sequencing); 10 mM Tris-HCl pH 7.5, 50 mM NaCl, 1 mM DTT, 4% glycerol, room temperature, 30 min; GST-TFs on glutathione beads, 16-mer random dsDNA library, 0.1% formaldehyde crosslink after washing; high values mean tight binding
# FEV = target: T1, FEV (Homo sapiens, UniProt Q99581 1-238); settings: protein: recombinant; tags: N-terminal GST; dsDNA, one strand shown
# T1 sequence: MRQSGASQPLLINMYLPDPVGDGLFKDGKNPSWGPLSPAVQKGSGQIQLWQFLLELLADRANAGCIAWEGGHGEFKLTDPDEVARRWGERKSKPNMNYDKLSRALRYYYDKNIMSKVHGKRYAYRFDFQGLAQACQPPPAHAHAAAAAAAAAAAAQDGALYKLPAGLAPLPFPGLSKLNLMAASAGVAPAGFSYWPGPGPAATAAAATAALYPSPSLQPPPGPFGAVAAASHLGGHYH
# Outline: (§1)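 Beads coated with glutathione captured GST-fused human transcription factors that had been expressed in yeast, and the factors were then given DNA barcodes and pooled with a tag-only sample. The pools were incubated with 200 nmole of a random double-stranded 16-mer DNA library in Tris/NaCl/DTT/glycerol buffer for 30 min at room temperature, washed, crosslinked with 0.1% formaldehyde and proximity-ligated with BsaI/T4 ligase at 37 °C for 1 h. PCR amplification and Illumina NextSeq500 sequencing came last. Binding signal is each hexamer's read frequency for a factor divided by its frequency for the tag-only sample.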
# ETV5 = ETV5 (Homo sapiens, UniProt P41161 1-510); settings: protein: recombinant; tags: N-terminal GST; dsDNA, one strand shown
# Sequence of ETV5 (P41161 whole entry): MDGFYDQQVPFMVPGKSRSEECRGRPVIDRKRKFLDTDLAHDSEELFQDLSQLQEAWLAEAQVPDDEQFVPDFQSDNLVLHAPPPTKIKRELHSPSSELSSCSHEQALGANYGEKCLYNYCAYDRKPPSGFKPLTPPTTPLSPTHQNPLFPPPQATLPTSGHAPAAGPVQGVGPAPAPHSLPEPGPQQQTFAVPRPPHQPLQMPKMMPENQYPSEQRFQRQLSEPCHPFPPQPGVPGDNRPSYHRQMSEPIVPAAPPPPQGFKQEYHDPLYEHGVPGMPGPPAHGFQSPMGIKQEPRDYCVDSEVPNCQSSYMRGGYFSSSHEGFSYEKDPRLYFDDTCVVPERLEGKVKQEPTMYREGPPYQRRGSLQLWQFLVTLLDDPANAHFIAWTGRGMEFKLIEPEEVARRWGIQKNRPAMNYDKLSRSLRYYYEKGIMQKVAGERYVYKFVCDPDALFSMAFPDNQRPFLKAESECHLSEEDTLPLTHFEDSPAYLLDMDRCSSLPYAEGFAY
# Outline: as §1
# HSF1 = HSF1 (Homo sapiens, UniProt Q00613 1-529); settings: protein: recombinant; tags: N-terminal GST; chain copies: 3; dsDNA, one strand shown
# Sequence of HSF1 (Q00613 whole entry): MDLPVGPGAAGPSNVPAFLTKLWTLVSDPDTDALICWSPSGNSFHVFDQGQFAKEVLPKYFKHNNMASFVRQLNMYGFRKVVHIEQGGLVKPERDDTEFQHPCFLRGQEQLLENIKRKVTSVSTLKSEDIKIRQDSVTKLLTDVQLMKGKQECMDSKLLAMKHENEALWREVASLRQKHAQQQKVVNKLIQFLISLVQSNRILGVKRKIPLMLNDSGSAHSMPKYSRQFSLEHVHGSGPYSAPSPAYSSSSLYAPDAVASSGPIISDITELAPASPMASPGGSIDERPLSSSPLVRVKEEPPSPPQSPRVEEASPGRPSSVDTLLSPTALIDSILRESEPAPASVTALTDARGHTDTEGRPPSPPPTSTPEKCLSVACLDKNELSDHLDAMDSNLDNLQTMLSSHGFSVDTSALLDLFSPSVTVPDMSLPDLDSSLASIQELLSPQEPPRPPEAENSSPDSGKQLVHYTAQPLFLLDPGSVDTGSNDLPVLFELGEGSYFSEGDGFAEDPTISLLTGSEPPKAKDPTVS
# Outline: as §1
# SPIC = target: T2, SPIC (Homo sapiens, UniProt Q8N5J4 1-248); settings: protein: recombinant; tags: N-terminal GST; dsDNA, one strand shown
# T2 sequence: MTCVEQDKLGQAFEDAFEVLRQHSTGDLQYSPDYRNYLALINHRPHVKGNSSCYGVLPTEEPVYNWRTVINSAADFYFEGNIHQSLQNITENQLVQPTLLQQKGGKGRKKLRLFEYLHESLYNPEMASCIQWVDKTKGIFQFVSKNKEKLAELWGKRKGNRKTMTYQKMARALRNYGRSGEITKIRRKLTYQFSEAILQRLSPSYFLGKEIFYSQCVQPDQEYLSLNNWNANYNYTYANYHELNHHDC
# Outline: as §1
# ELF4 = ELF4 (Homo sapiens, UniProt Q99607 1-663); settings: protein: recombinant; tags: N-terminal GST; dsDNA, one strand shown
# Sequence of ELF4 (Q99607 whole entry): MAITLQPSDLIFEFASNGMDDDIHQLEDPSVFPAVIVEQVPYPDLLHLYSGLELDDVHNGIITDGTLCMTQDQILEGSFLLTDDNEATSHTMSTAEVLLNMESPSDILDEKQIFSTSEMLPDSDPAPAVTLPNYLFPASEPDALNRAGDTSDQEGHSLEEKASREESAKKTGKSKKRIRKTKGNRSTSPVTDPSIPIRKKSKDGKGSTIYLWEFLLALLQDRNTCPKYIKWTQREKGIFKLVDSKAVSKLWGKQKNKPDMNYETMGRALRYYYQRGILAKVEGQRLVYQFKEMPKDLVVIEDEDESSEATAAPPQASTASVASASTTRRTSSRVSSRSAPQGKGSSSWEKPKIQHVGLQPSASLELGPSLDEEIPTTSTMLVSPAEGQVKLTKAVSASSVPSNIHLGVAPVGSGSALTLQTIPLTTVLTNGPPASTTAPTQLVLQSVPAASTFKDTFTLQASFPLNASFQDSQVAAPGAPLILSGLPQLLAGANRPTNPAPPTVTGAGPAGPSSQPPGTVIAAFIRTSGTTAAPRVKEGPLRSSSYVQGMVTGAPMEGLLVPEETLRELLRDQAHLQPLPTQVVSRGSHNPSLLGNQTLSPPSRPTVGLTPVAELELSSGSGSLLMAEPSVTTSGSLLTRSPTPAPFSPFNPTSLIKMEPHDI
# Outline: as §1
# ELK4 = target: T3, ELK4 (Homo sapiens, UniProt P28324-2 1-405); settings: protein: recombinant; tags: N-terminal GST; dsDNA, one strand shown
# T3 sequence: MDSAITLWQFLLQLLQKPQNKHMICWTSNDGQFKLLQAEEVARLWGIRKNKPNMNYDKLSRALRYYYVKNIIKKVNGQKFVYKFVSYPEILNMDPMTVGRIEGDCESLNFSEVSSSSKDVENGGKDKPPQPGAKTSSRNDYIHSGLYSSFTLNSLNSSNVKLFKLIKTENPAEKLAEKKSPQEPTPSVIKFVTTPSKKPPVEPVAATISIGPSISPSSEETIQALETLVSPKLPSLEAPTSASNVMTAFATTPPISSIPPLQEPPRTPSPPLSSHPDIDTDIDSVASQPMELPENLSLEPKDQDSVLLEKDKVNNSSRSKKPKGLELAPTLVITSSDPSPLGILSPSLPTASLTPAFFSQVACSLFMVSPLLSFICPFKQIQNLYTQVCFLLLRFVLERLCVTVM
# Outline: as §1
# ETV2 = target: T4, ETV2 (Homo sapiens, UniProt O00321 1-342); settings: protein: recombinant; tags: N-terminal GST; dsDNA, one strand shown
# T4 sequence: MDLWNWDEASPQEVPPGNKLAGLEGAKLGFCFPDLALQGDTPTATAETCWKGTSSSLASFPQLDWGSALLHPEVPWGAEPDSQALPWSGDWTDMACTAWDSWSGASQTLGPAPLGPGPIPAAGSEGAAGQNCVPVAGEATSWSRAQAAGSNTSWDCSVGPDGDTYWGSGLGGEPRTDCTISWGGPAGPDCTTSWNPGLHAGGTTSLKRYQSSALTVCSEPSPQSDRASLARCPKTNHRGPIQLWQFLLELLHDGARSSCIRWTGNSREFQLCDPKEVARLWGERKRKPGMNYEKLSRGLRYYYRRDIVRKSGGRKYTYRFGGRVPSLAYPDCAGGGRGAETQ
# Outline: as §1
# ELF3 = target: T5, ELF3 (Homo sapiens, UniProt P78545 1-371); settings: protein: recombinant; tags: N-terminal GST; dsDNA, one strand shown
# T5 sequence: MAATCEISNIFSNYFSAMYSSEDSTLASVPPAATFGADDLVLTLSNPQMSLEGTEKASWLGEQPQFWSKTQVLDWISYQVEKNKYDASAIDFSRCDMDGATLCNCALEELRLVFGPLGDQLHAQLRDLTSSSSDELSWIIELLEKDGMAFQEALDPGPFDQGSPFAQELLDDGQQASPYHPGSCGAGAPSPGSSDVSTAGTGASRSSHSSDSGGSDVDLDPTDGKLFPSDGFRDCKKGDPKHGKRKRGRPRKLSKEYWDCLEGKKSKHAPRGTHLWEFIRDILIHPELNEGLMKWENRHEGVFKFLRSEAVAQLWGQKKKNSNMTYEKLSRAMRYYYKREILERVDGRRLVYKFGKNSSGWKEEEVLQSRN
# Outline: as §1
# CRX = CRX (Homo sapiens, UniProt O43186 1-299); settings: protein: recombinant; tags: N-terminal GST; dsDNA, one strand shown
# Sequence of CRX (O43186 whole entry): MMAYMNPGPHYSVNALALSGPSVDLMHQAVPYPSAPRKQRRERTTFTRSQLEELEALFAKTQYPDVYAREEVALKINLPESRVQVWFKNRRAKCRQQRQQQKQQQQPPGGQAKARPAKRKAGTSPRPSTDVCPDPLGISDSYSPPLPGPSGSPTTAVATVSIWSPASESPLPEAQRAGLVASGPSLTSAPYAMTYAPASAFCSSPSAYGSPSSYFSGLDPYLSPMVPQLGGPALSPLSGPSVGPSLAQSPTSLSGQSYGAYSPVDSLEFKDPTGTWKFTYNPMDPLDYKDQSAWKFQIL
# Outline: as §1
# ETV1 = ETV1 (Homo sapiens, UniProt P50549 1-477); settings: protein: recombinant; tags: N-terminal GST; dsDNA, one strand shown
# Sequence of ETV1 (P50549 whole entry): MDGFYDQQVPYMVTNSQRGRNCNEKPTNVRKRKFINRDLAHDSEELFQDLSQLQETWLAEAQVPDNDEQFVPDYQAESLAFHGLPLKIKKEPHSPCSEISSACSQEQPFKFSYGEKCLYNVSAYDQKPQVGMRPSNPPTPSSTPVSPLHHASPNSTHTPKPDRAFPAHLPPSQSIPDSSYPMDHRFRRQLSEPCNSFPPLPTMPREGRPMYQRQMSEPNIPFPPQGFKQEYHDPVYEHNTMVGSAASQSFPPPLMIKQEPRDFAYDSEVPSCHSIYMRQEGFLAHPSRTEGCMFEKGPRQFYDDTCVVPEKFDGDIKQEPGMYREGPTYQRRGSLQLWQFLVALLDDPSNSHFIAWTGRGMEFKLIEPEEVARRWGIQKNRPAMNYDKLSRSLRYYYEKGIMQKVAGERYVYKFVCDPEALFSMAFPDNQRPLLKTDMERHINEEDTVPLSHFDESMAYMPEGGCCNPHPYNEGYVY
# Outline: as §1
sequence,measurement,setting,value
TCTTCG,binding signal,FEV,"1.49 fold enrichment (6-mer frequency, TF over GST control)"
same,binding signal,ETV5,"1.51 fold enrichment (6-mer frequency, TF over GST control)"
same,binding signal,HSF1,"1.97 fold enrichment (6-mer frequency, TF over GST control)"
same,binding signal,SPIC,"1.38 fold enrichment (6-mer frequency, TF over GST control)"
same,binding signal,ELF4,"1.49 fold enrichment (6-mer frequency, TF over GST control)"
same,binding signal,ELK4,"1.45 fold enrichment (6-mer frequency, TF over GST control)"
same,binding signal,ETV2,"1.5 fold enrichment (6-mer frequency, TF over GST control)"
same,binding signal,ELF3,"1.47 fold enrichment (6-mer frequency, TF over GST control)"
same,binding signal,CRX,"1.61 fold enrichment (6-mer frequency, TF over GST control)"
same,binding signal,ETV1,"1.47 fold enrichment (6-mer frequency, TF over GST control)"
